Assay results as given in PubChem BioAssay (Tox21).
Values joined by “and” are separate entries in the source; they are usually repeats but may differ in a detail not shown here. Equal entries are not always repeated. Results filed as inconclusive are left out. Active and inactive are the calls of the source. Unless noted, the call rests on the fitted dose curve; in most records, active means well fitted curve in the direction sought with a large enough effect in the repeat runs; inconclusive means weak or mixed curves; inactive means no such curve, though single readings can be large; an effect the other way counts as inactive or inconclusive.

How the values were obtained:
[1] = A CellTox Green Cytotoxicity Assay to monitor cytotoxicity in HEK293 cells - 32 hour (AID 1224881); further: nearly all actives have a fitted effect of over 40% in size; further: potency means the concentration at half of the fitted maximal effect
Summary of the method: (§1)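 Tox21 screen in HEK293: membrane-impermeant cyanine dye fluoresces on binding dead-cell DNA; compound pinned 5 h post-seeding, plates held at 37 C, signal read repeatedly through 40 h.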

[2] = A CellTox Green Cytotoxicity Assay to monitor cytotoxicity in HepG2 cells - 0 hour (AID 1224882); further: nearly all actives have a fitted effect of over 35% in size
Summary of the method: (§2)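 Measurements at 0, 8, 16, 24, 32 and 40 h of treatment captured CellTox Green fluorescence in HepG2 cells that had been co-plated with reagent and preincubated 5 h at 37 C/5% CO2.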

[3] = A CellTox Green Cytotoxicity Assay to monitor cytotoxicity in HepG2 cells - 32 hour (AID 1224883); further: nearly all actives have a fitted effect of over 50% in size; further: potency means the concentration at half of the fitted maximal effect
Summary of the method: as §2

[4] = A CellTox Green Cytotoxicity Assay to monitor cytotoxicity in HEK293 cells - 8 hour (AID 1224884); further: nearly all actives have a fitted effect of over 35% in size
Summary of the method: as §1

[5] = qHTS RealTime-Glo MT Cell Viability Assay in HEK293 cells - 24 hour (AID 1224886); further: nearly all actives have a fitted effect of over 50% in size; further: potency means the concentration at half of the fitted maximal effect
Summary of the method: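 Homogeneous bioluminescent viability format in HEK293 cells (600 cells/well). Following 5 h at 37 C/5% CO2, 23 nL compound was pintooled; the signal was measured repeatedly during 40 h incubation.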

[6] = qHTS RealTime-Glo MT Cell Viability Assay in HEK293 cells - 8 hour (AID 1224887); further: nearly all actives have a fitted effect of over 50% in size; further: potency means the concentration at half of the fitted maximal effect
Summary of the method: (§3)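 HEK293 + NanoLuc + prosubstrate, 600 cells/well; 5 h, 37 C/5% CO2; compound 23 nL in DMSO by pintool; 37 C; luminescence read at 0, 8, 16, 24, 32 and 40 h time points.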

[7] = A CellTox Green Cytotoxicity Assay to monitor cytotoxicity in HEK293 cells - 16 hour (AID 1224888); further: nearly all actives have a fitted effect of over 35% in size
Summary of the method: as §1

[8] = qHTS RealTime-Glo MT Cell Viability Assay in HepG2 cells - 0 hour (AID 1224889); further: nearly all actives have a fitted effect of over 50% in size
Summary of the method: (§4)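 Cell number in HepG2 cultures estimated from NanoLuc luminescence generated by metabolic reduction of a prosubstrate by living cells. The homogeneous, nonlytic format allowed repeated reads at 0, 8, 16, 24, 32 and 40 h of compound exposure.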

[9] = A CellTox Green Cytotoxicity Assay to monitor cytotoxicity in HepG2 cells - 8 hour (AID 1224890); further: nearly all actives have a fitted effect of over 45% in size; further: potency means the concentration at half of the fitted maximal effect
Summary of the method: as §2

[10] = qHTS assay to identify small molecule antagonists of the estrogen receptor alpha (ER-alpha) signaling pathway using the BG1 cell line in the presence of 0.1 nM 17-beta-estradiol - cell viability counter screen (AID 1259241); further: nearly all actives have a fitted effect of over 40% in size; further: potency means the concentration at half of the fitted maximal effect
Summary of the method: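 Viability in VM7Luc4E2 cells after 22 hr compound exposure under 0.1 nM 17beta-estradiol stimulation, by CellTiter-Fluor.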

[11] = qHTS assay to identify small molecule antagonists of the androgen receptor (AR) signaling pathway using the MDA cell line in the presence of 0.5 nM R1881 - cell viability counter screen (AID 1259242); further: nearly all actives have a fitted effect of over 45% in size
Summary of the method: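 Concentration-response screen of compounds for toxicity in MDA-kb2 reporter cells: 16 hr at 37C with 0.5 nM R1881, endpoint live-cell protease fluorescence measured in the reporter wells.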

[12] = target: Androgen receptor (Homo sapiens) (UniProt P10275); assay: qHTS assay to identify small molecule antagonists of the androgen receptor (AR) signaling pathway using the MDA cell line in the presence of 0.5 nM R1881 (AID 1259243); further: nearly all actives have a fitted effect of over 50% in size; further: potency means the concentration at half of the fitted maximal effect
Chain of Androgen receptor (Homo sapiens) (P10275 whole entry, looked up): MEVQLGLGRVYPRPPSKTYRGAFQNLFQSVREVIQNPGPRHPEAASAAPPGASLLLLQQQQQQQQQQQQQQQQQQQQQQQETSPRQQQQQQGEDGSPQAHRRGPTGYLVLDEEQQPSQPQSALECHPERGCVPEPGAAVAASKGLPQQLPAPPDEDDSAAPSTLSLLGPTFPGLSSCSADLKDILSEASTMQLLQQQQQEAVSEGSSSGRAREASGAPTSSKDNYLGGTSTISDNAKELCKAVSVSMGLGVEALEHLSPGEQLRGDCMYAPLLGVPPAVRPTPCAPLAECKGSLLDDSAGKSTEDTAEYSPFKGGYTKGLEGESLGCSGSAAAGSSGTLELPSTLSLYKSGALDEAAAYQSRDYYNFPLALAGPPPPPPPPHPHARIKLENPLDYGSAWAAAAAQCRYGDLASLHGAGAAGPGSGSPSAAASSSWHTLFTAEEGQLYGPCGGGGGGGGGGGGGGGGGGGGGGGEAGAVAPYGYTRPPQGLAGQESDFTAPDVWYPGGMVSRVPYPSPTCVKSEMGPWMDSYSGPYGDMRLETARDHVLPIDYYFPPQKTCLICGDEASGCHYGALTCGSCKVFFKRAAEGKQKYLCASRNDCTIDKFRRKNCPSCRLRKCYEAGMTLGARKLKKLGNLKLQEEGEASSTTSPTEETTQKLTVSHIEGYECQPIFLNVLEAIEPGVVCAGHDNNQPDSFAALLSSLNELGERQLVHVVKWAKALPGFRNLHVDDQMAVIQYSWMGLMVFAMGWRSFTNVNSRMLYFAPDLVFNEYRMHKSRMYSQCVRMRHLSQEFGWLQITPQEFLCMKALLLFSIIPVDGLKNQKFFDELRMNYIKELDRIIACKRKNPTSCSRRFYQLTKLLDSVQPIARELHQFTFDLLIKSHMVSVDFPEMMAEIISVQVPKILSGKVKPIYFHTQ
Summary of the method: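 With R1881 held at 0.5 nM (final), compound effects on MMTV-luciferase expression in MDA-kb2 cells were scored by luminescence after a 16 hr, 37C incubation.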

[13] = qHTS assay to identify small molecule HDAC inhibitors (AID 1259364);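 further: wild-type HCT-116 cells with endogenous class I/II HDAC activity; top concentration of the series differs between compounds; nearly all actives have a fitted effect of over 45% in size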
Summary of the method: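 Screening used wild-type human colon HCT-116 cells incubated overnight, dosed with compounds for 2 hours, and assayed with a homogeneous luminogenic HDAC I/II reagent for 30 minutes at room temperature.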

[14] = qHTS assay to identify small molecule HDAC inhibitors - cell viability counter screen (AID 1259365)
Summary of the method: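 Cytotoxicity was gauged in wild-type HCT-116 cells after a brief 2hr treatment with DMSO-dissolved compounds at 37C and 5% CO2, using CellTiter-Glo luminescence developed for 30min at room temperature.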

[15] = qHTS assay to identify small molecule agonists of the sonic hedgehog signaling (Shh) pathway - cell viability counter screen (AID 1259366); further: nearly all actives have a fitted effect of over 50% in size; further: potency means the concentration at half of the fitted maximal effect
Summary of the method: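 Stable Gli1-Luc NIH/3T3 clone, 2,000 cells/well. Compound exposure 24hr at 37C. Read-out: CellTiter-Fluor fluorescence.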

[16] = qHTS assay to identify small molecule antagonists of the sonic hedgehog signaling (Shh) pathway - cell viability counter screen (AID 1259367); further: nearly all actives have a fitted effect of over 55% in size; further: potency means the concentration at half of the fitted maximal effect
Summary of the method: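 Fluorescence read-out (CellTiter-Fluor, 1 hr at 37C) taken after 23 hr compound treatment of 3T3 Gli1-Luc cells stimulated with conditioned medium. Cells were seeded at 2,000 per well and pre-incubated 4 hr.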

[17] = qHTS RealTime-Glo MT Cell Viability Assay in HepG2 cells - 16 hour (AID 1224885); further: nearly all actives have a fitted effect of over 50% in size
Summary of the method: as §4

[18] = target: Estrogen receptor (Homo sapiens) (UniProt P03372); assay: qHTS assay to identify small molecule antagonists of the estrogen receptor alpha (ER-alpha) signaling pathway using the BG1 cell line in the presence of 0.1 nM 17-beta-estradiol (AID 1259244); further: nearly all actives have a fitted effect of over 50% in size; further: potency means the concentration at half of the fitted maximal effect
Chain of Estrogen receptor (Homo sapiens) (P03372 whole entry, looked up): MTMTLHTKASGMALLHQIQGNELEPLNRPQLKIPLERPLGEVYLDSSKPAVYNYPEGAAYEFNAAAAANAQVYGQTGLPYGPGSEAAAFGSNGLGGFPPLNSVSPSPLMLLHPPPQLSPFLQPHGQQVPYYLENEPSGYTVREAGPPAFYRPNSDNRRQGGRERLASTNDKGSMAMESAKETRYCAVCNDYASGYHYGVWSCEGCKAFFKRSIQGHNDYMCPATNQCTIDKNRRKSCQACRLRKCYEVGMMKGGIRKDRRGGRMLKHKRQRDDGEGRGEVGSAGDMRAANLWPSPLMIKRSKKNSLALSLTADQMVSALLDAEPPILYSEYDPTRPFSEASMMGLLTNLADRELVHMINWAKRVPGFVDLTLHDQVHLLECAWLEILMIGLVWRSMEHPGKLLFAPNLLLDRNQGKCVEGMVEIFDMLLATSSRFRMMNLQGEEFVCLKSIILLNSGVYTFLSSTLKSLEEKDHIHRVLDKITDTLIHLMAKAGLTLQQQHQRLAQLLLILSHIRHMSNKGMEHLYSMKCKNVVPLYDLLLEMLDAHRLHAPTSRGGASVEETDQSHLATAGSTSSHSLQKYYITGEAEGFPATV
Summary of the method: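 Compounds were tested against 0.1 nM (final) 17beta-estradiol in VM7Luc4E2 cells, which express full-length ER-alpha and an ERE-luciferase reporter; luminescence was recorded following 22 h exposure.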

[19] = qHTS assay to identify small molecule phospholipidosis (PLD) inducers (AID 1259344; active means well fitted curve in the direction sought with a large enough effect; an effect the other way counts as inactive or inconclusive)
Summary of the method: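 Read-out is LipidTOX Red fluorescence (ex 595/em 615) imaged in HepG2 cells after 24 h compound exposure at 37 C, with Hoechst nuclear counterstain (ex 352/em 461) allowing per-cell normalisation.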

[20] = qHTS RealTime-Glo MT Cell Viability Assay in HEK293 cells - 0 hour (AID 1224880); further: top concentration of the series differs between compounds; nearly all actives have a fitted effect of over 45% in size
Summary of the method: as §3

Measured: Potency

CC1=NN(c2ccc(C(=O)O)cc2)C(=O)C1
inactive: [1] | [2] | [3] | [4] | [5] | [6] | [7] | [8] | [9] | [10] | [11] | [12] | [13] | [14] | [15] | [16]

Cc1ccc(Nc2nccc(N(C)c3ccc4c(C)n(C)nc4c3)n2)cc1S(N)(=O)=O
active: [5] 1.51 µM | [6] 2.13 µM | [12] 11.9 µM
inactive: [1] | [2] | [3] | [4] | [17] | [7] | [8] | [9] | [10] | [11] | [13] | [14] | [16]

CC(=O)CC(c1ccc([N+](=O)[O-])cc1)c1c(O)c2ccccc2oc1=O (centres undefined)
inactive: [1] | [2] | [3] | [4] | [17] | [5] | [6] | [7] | [8] | [9] | [10] | [11] | [18] | [19] | [13] | [14] | [15] | [16]

CC(C)(C)C(=O)O
inactive: [1] | [2] | [3] | [17] | [5] | [6] | [7] | [8] | [9] | [10] | [11] | [13] | [14] | [15] | [16]

CC(CCc1ccc2c(c1)OCO2)NN (centres undefined)
inactive: [1] | [2] | [3] | [4] | [17] | [5] | [6] | [7] | [8] | [9] | [10] | [11] | [19] | [13] | [14] | [15] | [16]

CO[C@H]1C=CO[C@@]2(C)Oc3c(C)c(O)c4c(O)c(c5c(c4c3C2=O)=NC2(CCN(CC(C)C)CC2)N=5)NC(=O)/C(C)=C\C=C/[C@H](C)[C@H](O)[C@@H](C)[C@@H](O)[C@@H](C)[C@H](OC(C)=O)[C@@H]1C
inactive: [1] | [2] | [4] | [7] | [8] | [19] | [13] | [14]
active: [3] 47.9 µM | [5] 38.1 µM | [10] 47.5 µM | [12] 67.1 µM | [18] 59.8 µM | [15] 26.7 µM | [16] 23.8 µM

Cc1nccn1-c1ccc(Sc2cccc(C3(C(N)=O)CCOCC3)c2)cc1
inactive: [20] | [2] | [7] | [8] | [14] | [15] | [16]
active: [5] 1.38 µM

CC(COc1ccc(C(C)(C)C)cc1)OS(=O)OCCCl (centres undefined)
active: [18] 1.38 µM
inactive: [1] | [2] | [3] | [4] | [6] | [7] | [8] | [10] | [11] | [13] | [14] | [15] | [16]

CCOC(=O)c1ccccc1C
inactive: [20] | [2] | [4] | [17] | [5] | [6] | [7] | [8] | [9] | [10] | [11] | [18] | [13] | [14] | [15] | [16]

Nc1nccs1
inactive: [20] | [2] | [3] | [17] | [6] | [8] | [9] | [10] | [11] | [19] | [13] | [14] | [15] | [16]

CC(=O)Oc1ccc2c(c1)CC[C@@H]1[C@@H]2CC[C@]2(C)[C@@H](O)CC[C@@H]12
inactive: [20] | [4] | [17] | [7] | [8] | [9] | [10] | [11] | [19] | [13] | [14] | [15] | [16]

COCc1c(C(C)C)nc(C(C)C)c(/C=C/[C@@H](O)C[C@@H](O)CC(=O)O)c1-c1ccc(F)cc1
inactive: [1] | [2] | [4] | [7] | [9] | [10] | [11] | [12] | [18] | [19] | [13] | [14] | [15] | [16]
active: [3] 338 nM and 4.84 µM

Cc1cc(O)c(C(C)C)cc1Cl
active: [1] 38.9 µM | [3] 34.7 µM | [9] 43.6 µM
inactive: [2] | [4] | [17] | [6] | [7] | [8] | [10] | [11] | [18] | [19] | [13] | [14] | [15] | [16]
